Residue numbers refer to the chain shown, from its start. In all, about 5,800 sequences were measured (“enrichment r”: median about 0.54, highest 2% from about 16 on). Only a selection was taken, and the highest values are over-represented in it overall.

Among the data in paper PMC12136788 are binding signal values, retold here.

B1: chr2:99394746:99394872:+|CDS|ENSG00000158417|unk|total|mutant (ssRNA)
RNA: GGGAGUUCUACAGUCCGACGAUCGAUGUGAGAAUUGAACGAGAUGCACAAGAAAUGGCUGACCGUUCCGGAGUCCGAAUUUUCCGUGCAGAAAUUAUUUAUCAUUUAUUUGAUGCCUUUACAAAAUACCGACAAGACUACAAGCAACAGAGGAUUGAGCAUCA
B2: chr15:49134392:49134529:-|CDS|ENSG00000166200|unk|FALSE|unique (ssRNA)
RNA: GGGAGUUCUACAGUCCGACGAUCAUAUUUGCUUUCCUAGACUGAUGAUGGAGAAGAUGAUCUGAAAAAAGGUACACAGUUAUUAGAAAUAUAUGCUUUGGAAAUUCAAAUGUACACAGCACAGAAAAAUAACAAAAAACUUAACAACAGAGGAUUGAGCAUCA
B3: chr9:5123879:5124511:-|three_prime_utr|ENSG00000120210|control|control|control (ssRNA)
RNA: GGGAGUUCUACAGUCCGACGAUCCUGGUAAAUUGGAUUGCCAUAUGCAGAAGAAUGAAACUGGACCCAUAUUUAUCACCAUAUAGAAAAAUUAACUCGAUCGAUUACAGACUUAAAUGUAAGAUCUGAAACUAGAAAAAUACUCAACAGAGGAUUGAGCAUCA
B4: chr5:72209348:72209524:+|3pUTR|ENSG00000131711|msi1_unk|total|mutant (ssRNA)
RNA: GGGAGUUCUACAGUCCGACGAUCUUAUGUCUUAUAAUCCUGCAUCACUUCUAUCCUAUCCAGUCAUAUCUAAUGCCGAAAAUCCGUUUCCAGUGAAAGUAAUAUGCCGUGCUUUUAUGAUAUUUGUGUGCAAUAUCCCCUCUUCAACAGAGGAUUGAGCAUCA
B5: chr17:37686430:37687371:-|three_prime_utr|ENSG00000275410|control|control|control (ssRNA)
RNA: GGGAGUUCUACAGUCCGACGAUCUGCAAUUUCCCCUCUGUGUCCUCUCCCCUCUGCCCUGUAUAUAAUACUAAAGUGUCUAUUAGUUUUCUUUGUAAAGGUCAGAGUCAAAAUUUCAAAAGUGAUCUGUCCCCUCUCCCCUCACAACAGAGGAUUGAGCAUCA
B6: chr17:61865808:61865921:-|3pUTR|ENSG00000108506|unk|FALSE|unique (ssRNA)
RNA: GGGAGUUCUACAGUCCGACGAUCUUCUAUGAGAAUGAGUUUGUAGCUGUUUCAAAUCAUGAAGUGCAUAGUAUCACAUGUGAUAGAAUAUUUAUAACUUUUUAUUAGAUGCUUAAUGUUCAAUUAAGUAAUUUUGAUGUGAAACAACAGAGGAUUGAGCAUCA
B7: chr5:24509697:24509799:-|CDS|ENSG00000040731|unk|FALSE|unique (ssRNA)
RNA: GGGAGUUCUACAGUCCGACGAUCACUCGACUAUGAGAGCCGAAGACUUUAUACUCUGAAAGUCGAAGCAGAAAACACCCAUGUAGAUCCCCGUUUUUAUUACCUAGGACCAUUUAAAGAUACUACCAUAGUGAAAAUCUCUAUCAACAGAGGAUUGAGCAUCA
B8: ENSG00000176244:stop:overlap|stop_codon|ENSG00000176244|stop_codon|NA|stop_codon (ssRNA)
RNA: GGGAGUUCUACAGUCCGACGAUCAAGAUGCGACGAGUGCCUAUAUUUCUAAAGCAAAGGAGCUGAUAGAAAAAUACGGAAUUUAGAAUACAGCAUAUGAGGAAUUUUUCCUUUUGAAGACUUCCAAAUGCUAUCAUGACCUAACAACAGAGGAUUGAGCAUCA
B9: chr11:101890673:101891278:-|three_prime_utr|ENSG00000187151|control|control|control (ssRNA)
RNA: GGGAGUUCUACAGUCCGACGAUCGUAAUGCAAGUUCUACAAUGAUAAUAUAUUAAAGAUUUUUAAAAGUUUAUCUUUUCACUUAGUGUUUCAAACAUAUUAGGCAAAAUUUAACUGUAGAUGGCAUUUAGAUGUUAUGAGUUUCAACAGAGGAUUGAGCAUCA
B10: chr16:21983864:21984660:-|three_prime_utr|ENSG00000155714|control|control|control (ssRNA)
RNA: GGGAGUUCUACAGUCCGACGAUCAAAGAAAAUUGAGCUGGCAAAAGAUGAAUCUUUCACAAGCAGUGAUGAUAAUGAAAAUGUAGAUUUAGAUAAAAGACUUCAAUAUUAUAGAUAUCCGUGGUCAACUGUGCAUCACCCUGCCAACAGAGGAUUGAGCAUCA
B11: chr5:72209348:72209524:+|3pUTR|ENSG00000131711|msi1_unk|FALSE|overlapping (ssRNA)
RNA: B4 RNA with C75U, C76A, C83U, C84A, C106U, C107A
B12: chr2:99394746:99394872:+|CDS|ENSG00000158417|unk|FALSE|unique (ssRNA)
RNA: B1 RNA with C62U, C63A, C67U, C68A, C74U, C75A, C83U, C84A, C128U, C129A
B13: chr11:118751385:118751486:-|3pUTR|ENSG00000110367|msi1|FALSE|unique (ssRNA)
RNA: GGGAGUUCUACAGUCCGACGAUCUUGAAGUCUCUUCCCUUUCUACCCAGUACUCGAGCCCAGGGCUAGAAGUUGAAACUCACUAGUAAUGUUAAACACCAUUUUUUUUUUCUUUUUGGGGAGGAGUUGAUAUGCAACUGCAGUCAACAGAGGAUUGAGCAUCA
B14: chr4:173322470:173322571:+|3pUTR|ENSG00000109586|msi1|total|mutant (ssRNA)
RNA: GGGAGUUCUACAGUCCGACGAUCUGCCGCAUUCACUCCCUUACCUACUGGCAUUCCCAGUGCCCUCUGUCCAUACCUACUUCCCGGAUUGCAAAGGAGUCUUCCAACCCGAGAAAAAUUGUCCACUGACAUUUGGGAUUUACUCAACAGAGGAUUGAGCAUCA
B15: chr8:7990417:7990620:-|CDS|ENSG00000205989|control|control|control (ssRNA)
RNA: GGGAGUUCUACAGUCCGACGAUCGAUGUCUGCAACAUAGUAGAAGAUCAAAUUGGUGCCUGCCGAAGAAGGAUGAAGUGCUGUAGAGCAUGGUGGAUUUUAAUGCCAAUUCCAACACCACUUAUCAUGUCAGAUUAUCAAGAACAACAGAGGAUUGAGCAUCA
B16: chr20:37241422:37241523:+|3pUTR|ENSG00000118705|msi1_unk|FALSE|overlapping (ssRNA)
RNA: GGGAGUUCUACAGUCCGACGAUCGUAUGAGAAGAAAAAUGGAAAAAAAAAACUUUAUUUAAAAAAGAAAAAAGUCCAGAUUGUAGUUAUACUUUUGCUUGUUUUUCAGUUUCCCCAACACACAGCAGAUACCUGGUGAGCUCACAACAGAGGAUUGAGCAUCA
B17: chr8:80500255:80500365:+|CDS|ENSG00000205189|unk|total|mutant (ssRNA)
RNA: GGGAGUUCUACAGUCCGACGAUCGAAAAACCAAACUACAAAAAGAUUUAUUUAUAAUAUUCCACCUAAUAAUGAAACGAAUUCCGAAGAUUGCUCAGUAAUGCAGCCACCUGUUGCCUAUCCAGAAGAAAAUACACUACUCAUCAACAGAGGAUUGAGCAUCA
B18: chr2:30158716:30158817:+|CDS|ENSG00000119801|msi1|total|mutant (ssRNA)
RNA: GGGAGUUCUACAGUCCGACGAUCGUUUGCCACUGAAGACAGCCAGCGAUAUAAGGAAGGCCGCGUGAUCCUGGAACGUGCUCCCGUUCGAGAGAGUGAGGGCUUUGAGGAGCAUGUACCAUCUGAUAACUCUUGAAGAUACAGCAACAGAGGAUUGAGCAUCA
B19: chr5:115137525:115137627:-|CDS|ENSG00000152503|unk|FALSE|unique (ssRNA)
RNA: GGGAGUUCUACAGUCCGACGAUCUUUAGCAGAAGAGGCUAUUCUUUGUUUUAUCUUAGUGUAAUGGAGAUACUGUUUUUUCUUAGUGUAAUGGAGAGAGGGCUAAAGAAGAAGCAAUUACACAUUUUGAAAAGCUCUUUGAAGCAACAGAGGAUUGAGCAUCA
B20: ENSG00000115904:stop:overlap|stop_codon|ENSG00000115904|stop_codon|NA|stop_codon (ssRNA)
RNA: GGGAGUUCUACAGUCCGACGAUCUUUUGCAACGAAUGGAAGAAUUUAUUGGAACAGUAAGAGAGCUGUACAGCCAUCAGAAUUAGUUGGAAGUGUGUGGACAAAAGAAGACAAAGAAAUUAACUCUCCUAAUCUUCUGAAAAUCAACAGAGGAUUGAGCAUCA
B21: chr5:52955293:52955406:+|3pUTR|ENSG00000213949|unk|total|mutant (ssRNA)
RNA: GGGAGUUCUACAGUCCGACGAUCUACCAACCAGUGUGAGCUGACUUCAGCACACCACUGAGACAGAUUACACGACCGACAGACCGACCGACCGACCGACCGACCGACCGACCGACCGACCGACCGAUAUUGACCGAGAACAUGCAACAGAGGAUUGAGCAUCA
B22: chr15:56434137:56434395:-|CDS|ENSG00000138587|control|control|control (ssRNA)
RNA: GGGAGUUCUACAGUCCGACGAUCAGAGGAAGAGGAGAACUUUAGAAAAACUAUGCUAGCUAAAUUUGCUGAGGAUGAUCGAAUAGAAUUAAUGAAUGCUCAGAAACAAAGAAUGAAGCAGCUGGAACACAGGAGGGCUGUGGACAACAGAGGAUUGAGCAUCA
B23: ENSG00000136451:be:win_1001|CDS|ENSG00000136451|bound_else_gene|NA|bound_elsewhere_windowed (ssRNA)
RNA: GGGAGUUCUACAGUCCGACGAUCACCAAAAGCAGCAGCAGCAGCAGCAGCAGCAGCAGCAGCAGCAGCAACAACAACAACAACAACAUGUGACAAGCUGGCCAGGGAAGCAAGUAGAAACACUGAGACUGUGGGAAGAAGCUGCAACAGAGGAUUGAGCAUCA
B24: chr5:52955293:52955406:+|3pUTR|ENSG00000213949|unk|FALSE|unique (ssRNA)
RNA: GGGAGUUCUACAGUCCGACGAUCUACCAACCAGUGUGAGCUGACUUCAGCACACCACUGAGACAGAUUACACGAUAGACAGAUAGAUAGAUAGAUAGAUAGAUAGAUAGAUAGAUAGAUAGAUAGAUAUUGAUAGAGAACAUGCAACAGAGGAUUGAGCAUCA
B25: chr12:122341087:122341188:-|CDS|ENSG00000130779|unk|total|mutant (ssRNA)
RNA: GGGAGUUCUACAGUCCGACGAUCAGAAUUUGCUGAACUAAAAACACAAACCGAGAAAAUGAGACCCGAUUACCAACACGAAACCGAAAAUUUGCAGAAUCAACAAGACUCUGAACGGGCUGCCCAUGCUAAAGAGAUGGAAGCCAACAGAGGAUUGAGCAUCA
B26: chr12:122341087:122341188:-|CDS|ENSG00000130779|unk|FALSE|bound_elsewhere (ssRNA)
RNA: B25 RNA with C50U, C51A, C65U, C66A, C83U, C84A

Sequence of MSI1 full-length (Q61474 whole entry): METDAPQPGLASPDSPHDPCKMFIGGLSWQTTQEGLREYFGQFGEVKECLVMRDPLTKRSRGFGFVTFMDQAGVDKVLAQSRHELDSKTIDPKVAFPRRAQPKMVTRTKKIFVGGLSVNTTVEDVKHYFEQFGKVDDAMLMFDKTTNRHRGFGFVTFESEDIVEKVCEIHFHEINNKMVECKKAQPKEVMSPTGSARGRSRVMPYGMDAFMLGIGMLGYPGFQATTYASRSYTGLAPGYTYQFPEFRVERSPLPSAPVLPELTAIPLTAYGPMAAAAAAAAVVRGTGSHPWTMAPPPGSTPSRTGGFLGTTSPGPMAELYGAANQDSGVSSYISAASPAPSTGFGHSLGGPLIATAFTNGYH

The assay has as its target MSI1 full-length (mouse, UniProt Q61474 1-362). Nature of the assay: nsRBNS (natural sequence RNA bind-n-seq); RBNS binding buffer (assumed for nsRBNS): 25 mM Tris pH 7.5, 150 mM KCl, 3 mM MgCl2, 0.01% Triton X-100, 500 ug/ml BSA, 20 U/ml SUPERase-In, 4 C; UNK is unkempt and MSI1 is Musashi-1; names of the RNAs are library labels; protein concentration not given here; high values mean tight binding.
On to B1, for which the binding signal stood at 0.374 enrichment R.
The figure for B2 is 0.819 enrichment R; for B3 it is 19.7 enrichment R.
With B4, the binding signal was 0.64 enrichment R.
As to B5, the binding signal turned out to be 0.979 enrichment R.
B6 returned a binding signal of 5.16 enrichment R.
In the case of B7 it was 3.85 enrichment R; in that of B8, 0.512 enrichment R; in that of B9, 3.72 enrichment R.
Turning to B10, the binding signal was found to be 43.6 enrichment R.
Molecule B11 gave a binding signal of 22.2 enrichment R.
Molecule B12 returned a binding signal of 35 enrichment R.
In the case of B13 it was 1.4 enrichment R; in that of B14, 0.767 enrichment R.
In the case of B15 it was 0.446 enrichment R; in that of B16, 1.41 enrichment R; in that of B17, 3.62 enrichment R.
For the molecule B18, the binding signal stood at 0.472 enrichment R.
In the case of B19, the binding signal came to 2.18 enrichment R.
The molecule B20 registered a binding signal of 1.25 enrichment R.
The figure for B21 is 0.369 enrichment R.
B22 yielded a binding signal of 3.42 enrichment R.
B23: the binding signal amounted to 0.597 enrichment R.
In the case of B24 it was 67 enrichment R; in that of B25, 0.402 enrichment R; in that of B26, 16.5 enrichment R.
